The campaign covered roughly 3,400 compounds. About 840 (25%) were called active. Not shown: some 11% with an inconclusive outcome. A selection follows. Measured potencies and affinities stand elsewhere. Unmarked numbers belong to inactive results.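 Rule for the calls: active = fitted half-maximal concentration of signal decrease at or below twice the sample's top tested concentration; inconclusive = flat curve between -70 and -30 percent, or poor fit; inactive = flat within 30 percent, signal rise, or potency above limit.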
Test: T. gondii growth inhibition with IFN-gamma, dose response, cell-based, ME49Luc, HeLa, luciferase, 72 h (AID 1259418)
Details: T. gondii ME49Luc in IFN-y HeLa, stronger effect = lower value, -100% = high-dose IFN-γ control wells; at 19.5 µM unless noted

| SMILES | max activity |
| --- | --- |
| Cc1ccc(C(=O)Nc2c(C(=O)N3CCN(c4ccccn4)CC3)[nH]c3ccc(C)cc23)cc1 | 31.1% [at 0.68 µM] |
| Cc1ccc2c(c1C)-n1cccc1C1(CCN(C(=O)c3ccccc3C(F)(F)F)CC1)N2 | -6.6% [at 5 µM] |
| COc1ccc2c(c1)NC1(CCN(C(=O)COc3cccc(C)c3)CC1)c1cccn1-2 | -5.04% [at 0.16 µM] |
| COc1ccc2c(c1)NC1(CCN(C(=O)c3cc(OC)c(OC)c(OC)c3)CC1)c1cccn1-2 | 9.35% [at 0.35 µM] |
| COc1cc(OC)cc(C(=O)N2CCC3(CC2)Nc2cc(F)ccc2-n2cccc23)c1 | 10.1% |
| COc1ccc(OCC(=O)N2CCC3(CC2)Nc2cc(F)ccc2-n2cccc23)cc1 | 4.86% [at 10 µM] |
| COc1ccc(-c2nc(Nc3ccc(F)cc3Cl)c3ccccc3n2)cc1 | 8.01% |
| Cc1oc(-c2ccccc2)nc1Cn1nnc(-c2nc(-c3ccc(Cl)cc3)no2)c1C | 11.1% |
| N#CCSC1=Nc2ccccc2C2=NC(CC(=O)NC3CCCCC3)C(=O)N12 (configuration not stated) | 23.6% [at 10 µM] |
| CC(=O)N1Cc2ncn(CC3CC3)c2C(COCC2CCOCC2)C1 (configuration not stated) | 8.65% |
| COCC1CN(C(=O)c2cc(C)on2)Cc2c1cnn2CC1CC1 (configuration not stated) | 27.1% |
| CCOc1ccccc1C(=O)N1CCC2(CC1)Nc1ccc(C)c(C)c1-n1cccc12 | -6.2% [at 2.6 µM] |
| COc1ccccc1N(Cc1nc(-c2ccccc2)oc1C)S(=O)(=O)c1ccccc1 | -5.89% [at 0.35 µM] |
| COc1ccc(S(=O)(=O)N(Cc2nc(-c3cccc(Cl)c3)oc2C)c2ccccc2OC)cc1 | -7.97% [at 5 µM] |
| CCOc1ccc(NC(=O)Nc2ccc(-c3nc(-c4ccc(C)cc4)co3)cc2)cc1 | 62.7% |
| N#CCSC1=Nc2ccccc2C2=NC(CCC(=O)NCc3ccc4c(c3)OCO4)C(=O)N12 (configuration not stated) | 17.8% |
| CCc1c(C)sc2c1CCN(Cc1nc(-c3cc(C)ccc3C)oc1C)C2c1ccccc1 (configuration not stated) | 12.6% [at 5 µM] |
| CN1CCN(C(=O)Cc2ccsc2)Cc2cccnc21 | 40% |
| Cc1ccnc(Nc2nc(C)c(C(=O)N3CCC(C(N)=O)(N4CCCCC4)CC3)s2)c1 | -7.52% [at 0.35 µM] |
| CCN(CCNc1nc(-c2ccccc2Cl)nc2ccccc12)c1cccc(C)c1 | 12.3% |
| COc1ccc(-c2nc(Nc3cc(OC)ccc3OC)c3ccccc3n2)cc1 | -18.7% [at 5 µM] |
| COc1ccc(-c2nc(Nc3ccc(CN4CCCCC4)cc3)c3ccccc3n2)cc1 | 10.9% [at 10 µM] |
| COc1ccc(-c2nc(Nc3ccccc3OC)c3ccccc3n2)cc1 | 20% |
| CCc1ccc(Nc2nc(-c3ccc(OC)cc3)nc3ccccc23)cc1 | -16.2% [at 0.35 µM] |
| Clc1ccccc1-c1nc(NCCCc2ccccc2)c2ccccc2n1 | -24.4% [at 10 µM] |
| COc1ccc(-c2nc(Nc3ccccc3)c3ccccc3n2)cc1 | 6.36% [at 10 µM] |
| COc1ccc(Nc2nc(-c3ccc(OC)cc3)nc3ccccc23)cc1 | 12.9% |

Reference: PubChem BioAssay AID1259418 (Broad Institute, 2018)
